Sampled rows, rich in hits. Any-hit rate of the full collection: about 12%.
BAZ2B block – inhibitors of human BAZ2B bromodomain; Q9UIF8; AlphaScreen BAZ2B-H3K14Ac peptide displacement; Potency, µM (highest dose often 114 µM), for inactives: top-dose activity change, negative = inhibition, most hits filed as inhibitors; 360,000 tested, 4.4% active; AID 504333; further: on the % scale 0 is the no-effect control and ±100 the full control effect; nearly all actives have a fitted effect of over 60% in size
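AlphaScreen displacement: compounds (up to 110uM) incubated 30 min at room temperature with a preformed 50 nM BAZ2B/50 nM biotinylated H3K14Ac peptide complex in PBS pH 7.4 with Tween-20. Donor and acceptor beads at 10 ug/mL final added, 20 min light-protected before reading.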
Sfp PPTase inh – inhibitors of Bacillus subtilis Sfp phosphopantetheinyl transferase; Q9F4F7; Biochemical Sfp PPTase activity, qHTS; Potency, µM, for the others: largest response in the series, negative = inhibition, most hits filed as inhibitors; 310,000 tested, 3.5% active;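 further: the enzyme is Sfp with the accession as filed and its product quenches rhodamine fluorescence; 0% = enzyme reaction without inhibitor and -100% = no enzyme wells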
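Fluorescence-quenching assay with 15 nM Sfp, 5 uM rhodamine-CoA and 12.5 uM BHQ-2-labelled ybbR peptide in pH 7.6 Hepes/MgCl2 buffer. Enzyme was pre-incubated with compound for 15 min at room temperature. Rate was taken from the 30-min fluorescence change (525/598 nm).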
G9a block – blocks human histone lysine methyltransferase G9a | Q96KQ7 | G9a H3K9 monomethylation, AlphaScreen, 2 h | Potency, µM (highest dose often 102 µM), inactives show top-dose activity, negative = inhibition, usual class: inhibitors | 350,000 tested, 8.8% active; further: on the % scale 0 is the no-effect control and ±100 the full control effect; nearly all actives have a fitted effect of over 75% in size
Target sequence (Q96KQ7 913-1193 limits assumed): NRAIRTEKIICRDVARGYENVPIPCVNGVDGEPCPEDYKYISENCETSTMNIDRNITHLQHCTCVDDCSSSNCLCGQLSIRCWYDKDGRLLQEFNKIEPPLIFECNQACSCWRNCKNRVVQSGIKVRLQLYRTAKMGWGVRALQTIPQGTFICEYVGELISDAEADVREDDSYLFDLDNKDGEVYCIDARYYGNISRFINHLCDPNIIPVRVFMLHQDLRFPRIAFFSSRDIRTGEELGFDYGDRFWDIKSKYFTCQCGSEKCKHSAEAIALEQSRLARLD
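AlphaScreen read-out: biotin-H3K9 peptide (500 nM) methylation by 20 nM enzyme with 20 uM SAM, 2 h at room temperature after 15 min compound preincubation; anti-monomethyl H3K9 antibody plus donor/acceptor beads, 10 min dark.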
HP1b chromo inh – inhibitors of HP1-beta chromodomain binding to methylated histone tails; AlphaScreen HP1-beta / biotin-H3K9me3 peptide binding; Potency, µM (highest dose often 114 µM), for the others: at the top dose activity change, negative = inhibition, hits mostly inhibitors; 390,000 tested, 0.56% active; P83916; AID 540317; further: nearly all actives have a fitted effect of over 70% in size
Target sequence (P83916 whole entry, looked up): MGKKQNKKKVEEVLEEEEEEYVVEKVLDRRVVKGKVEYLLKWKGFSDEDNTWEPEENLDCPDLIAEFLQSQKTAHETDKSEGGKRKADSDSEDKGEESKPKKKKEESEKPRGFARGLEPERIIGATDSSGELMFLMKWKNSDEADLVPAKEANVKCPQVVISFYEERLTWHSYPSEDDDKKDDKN
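Compound inhibition of the preformed complex between 50 nM HP1-beta and 50 nM biotinylated H3K9me3 peptide was read by AlphaScreen. Buffer was PBS pH 7.4 with 0.01% Tween-20. Incubations ran 30 min at room temperature, with 10 ug/mL donor/acceptor beads.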
JMJD2A Tudor inh – blocks the human JMJD2A Tudor domain; O75164; AlphaScreen JMJD2A-Tudor / H3K4me3 peptide binding; Potency, µM (highest dose often 114 µM), without a hit: at the highest dose activity change, negative = inhibition, usual class: inhibitors; 390,000 tested, 4.4% active; AID 504339; further: on the % scale 0 is the no-effect control and ±100 the full control effect; nearly all actives have a fitted effect of over 50% in size
The depositor's hits bear a star; ? = inconclusive; . = no result shown; ! = a repeat was not active; [ ] = dose if it differs, or a comment. The call rests on the fitted dose curve; in most records, active means well fitted curve in the direction sought with a large enough effect; inconclusive means small, poorly fitted or top-dose-only effect, or another doubt; inactive means no such curve, though single readings can be large; an effect the other way counts as inactive or inconclusive. Potency means the concentration at half of the fitted maximal effect.

SMILES | BAZ2B block | Sfp PPTase inh | G9a block | HP1b chromo inh | JMJD2A Tudor inh
CCN(CC(=O)Nc1ccc(NC(C)=O)cc1)C(=O)Cc1coc2cc(C)c(C)cc12 | 6.4% | . | 50.1µM* | 20.6% | -14.8%
CCN(CCCNC(=O)C1CCN(S(=O)(=O)N2CCOCC2)CC1)c1cccc(C)c1 | -33.4% | 18.0% | 35.5µM* | 7.5% | ?
Cc1onc(-c2ccc(Cl)cc2Cl)c1-c1csc(N/N=C/c2ccccc2)n1 | ? | 12.3% | ? | -14.9% | -32.6%
CCOc1ccc2nc(SCC3CC3(Cl)Cl)[nH]c2c1 (configuration not stated) | -19.1% | 8.9% | 44.7µM* | 30.7% | 2.8%
Nc1ccc([N+](=O)[O-])cc1C(=O)NNC(=O)c1ccco1 | -1.6% | 12.0% | 0.0% | 42.5% | -8.1%
COc1ccc2c(c1)c(=O)c(C(=O)c1ccccc1)cn2CC(=O)Nc1ccc2c(c1)OCO2 | ? | . | ? | 21.4% | -13.6%
CCC(CC)c1nnc(NC(=O)CCc2ccccc2OC)s1 | 1.9% | 11.1% | 17.9% | 14.9% | -7.5%
COc1ccc2c(c1)O[C@H](c1ccc3c(c1)OCO3)[C@@H](OC(=O)NS(=O)(=O)c1ccc(F)cc1)C2=O | . | 10.9% | . | . | .
COc1ccc(CNS(=O)(=O)c2ccc(OC)cc2)cc1 | 10.9% | 6.2% | 13.3%[12.7 µM] | 21.4% | 7.9%
Cc1ccc(N2CC(C(=O)Nc3ccccc3C(=O)NC3CCCCC3)CC2=O)cc1C (configuration not stated) | . | . | . | -11.0% | 20µM*
CC(/C=C/c1ccco1)=N\NC(=O)CNc1ccc2ccccc2c1 | 35.5µM* | -6.5% | 5.62µM* | -20.0% | ?
NC(=O)[C@@H]1CCCCNc2c(F)cc([N+](=O)[O-])cc2C(=O)N[C@@H](CCCN=C(N)N)C(=O)NCC(=O)N1 | -11.1% | 7.0% | -15.6% | 32.7% | -25.4%
NC(=O)CC[C@@H]1NC(=O)[C@H](Cc2ccc(O)cc2)NC(=O)c2cc([N+](=O)[O-])cc(F)c2OCC[C@@H](C(N)=O)NC1=O | -10.8% | 6.0% | ? | 5.6% | -24.8%
C/C(CCN1CCc2nc(-c3ccccc3)c(-c3ccccc3)cc2C1)=N\OC[C@@H](O)[C@@H]1O[C@@H]2OC(C)(C)O[C@@H]2[C@H]1O | . | 13.0% | . | . | .
Nc1ccc(CSc2ccccc2)cc1 | . | . | . | -3.8%[57 µM] | -31.0%
COc1cc(/C=C2/C(=N)N3N=C(C(C)C)SC3=NC2=O)ccc1OS(=O)(=O)c1ccccc1 | -13.9% | -6.6% | -14.0% | -16.8% | -34.5%
CCOc1ccc(NC(=O)CN(C)C(=O)c2ccc3nc(CC)c(CC)nc3c2)cc1OCC | 0.3% | . | 50.1µM* | 16.6% | -18.6%
O=C(NCc1ccc(Cl)cc1)C1CCN(S(=O)(=O)c2cc([N+](=O)[O-])ccc2Cl)CC1 | 9.1% | -28.6% | 44.7µM* | 17.8% | 3.0%
Cc1ccc(C)c(NC(=O)CN(C)C(=O)c2cccc(-n3cccc3)c2)c1 | 25.1µM* | . | 39.8µM* | 44.7µM* | 15.8µM*
CCC1S/C(=C(\C#N)C(=O)NCc2ccco2)N(c2ccc(F)cc2)C1=O (configuration not stated) | -30.5% | 25.1µM* | ? | 36.8% | -1.7%
O=C(CSc1nnc(COc2ccccc2)o1)Nc1nccs1 | 79.4µM* | 11.4% | 12.7% | 64.2% | -33.8%
NC[C@@H]1O[C@H](C23CC4CC(CC(C4)C2)C3)Cc2c1ccc(O)c2O | ? | 50.1µM*! | 15.8µM* | -3.3% | ?
C[C@H]1c2cccc(O)c2C(O)=C2C(=O)[C@]3(O)C(O)=C(C(N)=O)C(=O)[C@@H](N(C)C)[C@@H]3[C@@H](O)[C@@H]21 | 8.91µM* | -3.2% | 2.67µM*! | 19.1% | 12.6µM*
Cc1ccc(NC(=O)C(=O)NCC(c2cccnc2)N2CCc3ccccc32)cc1Cl (configuration not stated) | -15.6% | . | -32.9%[59 µM] | 21.9% | -11.5%
COc1ccc(NC(=O)c2ncoc2-c2ccco2)cc1Cl | 1.2% | . | 51.6%[59 µM] | 24.2% | -12.9%
SMILES | BAZ2B block | Sfp PPTase inh | G9a block | HP1b chromo inh | JMJD2A Tudor inh
O=c1cc(N2CCN(Cc3ccccc3)CC2)[nH]c(=O)n1-c1cccc(C(F)(F)F)c1 | -3.3% | 9.5% | -11.8%[59 µM] | 7.4% | -15.1%
Cc1ccc(Nc2nnc(SCC(=O)Nc3ncc(C(F)(F)F)cc3Cl)s2)cc1 | -20.4% | 13.6% | 7.08µM* | 19.4% | -22.9%
COCCNC(=O)c1ccc(-n2c(-c3ccccc3)cc3c2CCCCC3)cc1 | ? | . | -7.1%[59 µM] | 55.0% | -13.5%
O=S(=O)(Nc1nc2ccc(S(=O)(=O)N3CCCC3)cc2s1)c1ccc(F)cc1 | ? | -14.1% | 39.8µM* | -8.9% | -27.6%
NNC(=O)c1sc2nc(N3CCOCC3)c3c(c2c1N)CCCC3 | -27.9% | 7.9% | ? | 33.7% | -21.6%
Cc1oc(-c2ccccc2)cc1C(=O)Nc1cccc(/C=C/C(=O)O)c1 | 44.7µM* | 2.2% | -49.6% | ? | ?
Cc1cc(C)n(CC(=O)NC2C(=O)N3C(C(=O)O)=C(CSc4nnc(C)s4)CSC23)n1 (configuration not stated) | 70.8µM* | 56.2µM* | 39.8µM* | 7.0% | 25.1µM*
CC(C)(C)S(=O)(=O)/C(C#N)=N/Nc1ccc(S(C)(=O)=O)cc1 | -15.0% | 4.8% | -43.9% | 2.8% | -4.5%[11.4 µM]
Cc1ccc(N2C(=O)C3C(C2=O)N2CCCN2C3c2ccccc2)cc1C (configuration not stated) | -20.8% | 19.9% | ? | ? | -14.8%
CCOc1cc(C2Nc3ccccc3C(=O)N2c2ccccc2)ccc1O (configuration not stated) | -4.9% | 6.8% | 19.8% | 18.2% | -1.3%
CCc1cccc(C)c1NC(=O)CSc1nc2c(c(=O)[nH]1)CCC2 | -12.8% | . | -28.7%[59 µM] | 21.4% | -8.9%
CC1CCN(C(=O)C(C)NCc2ccc(F)cc2)CC1 (configuration not stated) | 50.1µM* | -13.7% | 7.08µM* | 20.0% | 10µM*
Nc1ccc2cc3ccc(N)cc3nc2c1 | . | -23.6% | 28.2µM* | . | .
S=c1nccc(-c2ccc3c(c2)CCO3)[nH]1 | -12.2% | -24.1% | 39.8µM* | 16.3% | -20.0%
Clc1cccc(-c2ccc(/C=N/n3cnnc3)o2)c1 | -8.7% | -20.7% | 4.7%[12.7 µM] | -1.1% | -21.5%
Cc1ccccc1Nc1nnc(SCC(=O)Nc2ncc(C(F)(F)F)cc2Cl)s1 | -7.6% | 14.3% | -4.4%[59 µM] | 12.1% | -12.2%
CCOc1cc(/C=C2\N=C(SC(C)C(N)=O)N(c3ccc(OC(F)F)cc3)C2=O)ccc1O (configuration not stated) | -33.8% | 44.7µM* | ? | -3.3% | ?
COc1ccc(Cc2nnc(Cl)c3ccccc23)cc1OC | -34.8% | 7.7% | 50.1µM* | 10.1% | -10.0%
CCCCC[C@H](O)/C=C/C=C\C/C=C\CCCCCCC(=O)O | . | 5.9% | . | . | .
COc1ccc(-c2c(C#Cc3ccsc3)c3cc(Br)ccc3n2C)cc1 | -1.7% | . | 7.7%[0.501 µM] | 67.3% | 21.8%
COc1ccc(/C=N/N2CCN(C3c4ccccc4-c4ccccc43)CC2)cc1O | 35.5µM* | -5.2% | ? | ? | ?
COc1cc(C(=O)NC(c2ccccc2)c2ccccc2)cc(OC)c1C | ? | -3.8% | 50.1µM* | 15.3% | -5.7%
CC[C@H](C)[C@H](NC(=O)[C@H](Cc1ccc(O)cc1)NC(=O)[C@@H]1CCCN1C(=O)[C@H](CCCCN)NC(=O)[C@@H](N)CCCCN)C(=O)N[C@@H](CC(C)C)C(=O)O | . | -6.4% | . | . | .
CC1CCCCC1N1CCN(C(=O)c2cccc(F)c2)CC1 (configuration not stated) | ? | -20.6% | ? | ? | 39.8µM*
NNc1nc(NCc2ccccc2)nc(N2CCOCC2)n1 | 79.4µM* | 9.7% | 1.8%[59 µM] | 25.7% | ?
Fc1ccc(NCc2cccnc2)cc1F | ? | -11.4% | ? | 27.0% | 79.4µM*
O=C(O)/C=C\C(=O)Nc1cccc(NC(=O)c2ccccc2)c1 | ? | -9.8% | . | 47.0% | -22.9%
CCOc1ccc(OCCOCCN2CCc3ccccc3C2)cc1 | 56.2µM* | 3.2% | . | ? | 2.82µM*

Screens: PubChem BioAssay, National Center for Advancing Translational Sciences (NCATS)
